From PubChem BioAssay (Tox21)
A number with no mark means an inactive call. Results filed as inconclusive are left out. Where a call stands in place of a potency, no number is given. Active and inactive are the calls of the source. Unless noted, the call rests on the fitted dose curve; in most records, active means well fitted curve in the direction sought with a large enough effect in the repeat runs; inconclusive means weak or mixed curves; inactive means no such curve, though single readings can be large; an effect the other way counts as inactive or inconclusive.

Experiments:
[1] = qHTS assay to identify small molecule antagonists of the glucocorticoid receptor (GR) signaling pathway - cell viability counter screen (AID 720693); further: nearly all actives have a fitted effect of over 55% in size
[2] = qHTS assay for identifying genotoxic compounds that show differential cytotoxicity against isogenic chicken DT40 cell lines with known DNA damage response pathways - wild type cell line (AID 743012); further: nearly all actives have a fitted effect of over 60% in size; further: potency means the concentration at half of the fitted maximal effect
How it was run: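 Viability of DNA repair-proficient chicken DT40 cells was assessed by CellTiter-Glo luminescence following 40 h compound exposure at 37 C/5% CO2.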

[3] = qHTS assay for identifying genotoxic compounds that show differential cytotoxicity against isogenic chicken DT40 cell lines with known DNA damage response pathways - Rev3 mutant cell line (AID 743014); further: nearly all actives have a fitted effect of over 55% in size; further: potency means the concentration at half of the fitted maximal effect
[4] = qHTS assay for identifying genotoxic compounds that show differential cytotoxicity against isogenic chicken DT40 cell lines with known DNA damage response pathways - Rad54/Ku70 mutant cell line (AID 743015); further: nearly all actives have a fitted effect of over 60% in size; further: potency means the concentration at half of the fitted maximal effect
[5] = qHTS assay to identify small molecule antagonists of the androgen receptor (AR) signaling pathway - cell viability counter screen (AID 743033; further: nearly all actives have a fitted effect of over 45% in size)
[6] = qHTS assay to identify small molecule antagonists of the androgen receptor (AR) signaling pathway using the MDA cell line - cell viability counter screen (AID 743041; further: nearly all actives have a fitted effect of over 45% in size)
How it was run: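 Viability read by CellTiter-Fluor fluorescence in the same wells as the antagonist screen, added after 15.5 h of a 16 h, 37C exposure. Human breast carcinoma MDA-kb2 AR-luc cells, compounds co-dosed with agonist R1881.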

[7] = qHTS assay to identify small molecule antagonists of the thyroid receptor (TR) signaling pathway - cell viability counter screen (AID 743064); further: nearly all actives have a fitted effect of over 50% in size
How it was run: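 CellTiter-Fluor readout, 30 min at 37 °C/5% CO2, following 23.5 h incubation of GH3.TRE-Luc cells with test compound and 1 nM T3 (final).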

[8] = qHTS assay to identify small molecule antagonists of the thyroid receptor (TR) signaling pathway (AID 743065); further: series mostly up to about 70 µM; nearly all actives have a fitted effect of over 55% in size
How it was run: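 Antagonism measured as loss of luciferase signal in GH3 cells stably carrying a TRE-luciferase reporter, co-treated with compound and T3 (1 nM final) for 23.5 h at 37 C. Viability was read in the same well by CellTiter-Fluor.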

[9] = test system: thyroid hormone receptor (rat, GH3 cells); test: qHTS assay to identify small molecule agonists of the thyroid receptor (TR) signaling pathway (AID 743066; calls by dose curve)
[10] = target: Estrogen receptor (Homo sapiens) (UniProt P03372); test: qHTS assay to identify small molecule antagonists of the estrogen receptor alpha (ER-alpha) signaling pathway (AID 743069; active means well fitted curve in the direction sought with a large enough effect in the signal ratio in the repeat runs, not every such curve was filed as active; the % refers to the signal ratio)
How it was run: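 Antagonist mode: compounds in DMSO were co-added with 17beta-estradiol to ER-alpha-bla HEK293 cells (2% charcoal-stripped serum) and left 18 h at 37C. Reporter inhibition was measured as FRET fluorescence after 2 h LiveBLAzer substrate at room temperature.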

[11] = qHTS assay to identify small molecule antagonists of the estrogen receptor alpha (ER-alpha) signaling pathway - cell viability counter screen (AID 743074; calls by dose curve;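 further: HEK293 cells carrying ER-alpha-UAS-bla reporter stimulated with 17beta-estradiol; nearly all actives have a fitted effect of over 45% in size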)
[12] = target: Estrogen receptor (Homo sapiens) (UniProt P03372); test: qHTS assay to identify small molecule agonists of the estrogen receptor alpha (ER-alpha) signaling pathway (AID 743075; calls by dose curve;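 further: HEK293 GripTite cells with ER-alpha and UAS-driven beta-lactamase reporter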)
[13] = target: Estrogen receptor (Homo sapiens) (UniProt P03372); test: qHTS assay to identify small molecule agonists of the estrogen receptor alpha (ER-alpha) signaling pathway using the BG1 cell line (AID 743079); further: nearly all actives have a fitted effect of over 20% in size
[14] = qHTS assay to identify small molecule antagonists of the estrogen receptor alpha (ER-alpha) signaling pathway using the BG1 cell line (AID 743080; calls by dose curve;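 further: BG1 cells stimulated with 17beta-estradiol alongside compound; series mostly up to about 70 µM; nearly all actives have a fitted effect of over 25% in size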)
How it was run: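 Readout is ONE-Glo luminescence, taken 30 min at room temperature after reagent addition, preceded by a CellTiter-Fluor viability read; BG1-Luc-4E2 cells had received compound and 17beta-estradiol for 21.5 h at 37 C.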

[15] = qHTS assay to identify small molecule antagonists of the estrogen receptor alpha (ER-alpha) signaling pathway using the BG1 cell line - cell viability counter screen (AID 743081);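 further: compound given together with 17beta-estradiol as the ER stimulus; series mostly up to about 70 µM; nearly all actives have a fitted effect of over 45% in size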
Aromatase (Homo sapiens) = Aromatase (Homo sapiens) (UniProt P11511); test: qHTS assay to identify aromatase inhibitors (AID 743083); further: series mostly up to about 70 µM; nearly all actives have a fitted effect of over 55% in size
[16] = qHTS assay to identify aromatase inhibitors - cell viability counter screen (AID 743084); further: potency means the concentration at half of the fitted maximal effect
[17] = target: Androgen receptor (Homo sapiens) (UniProt P10275); test: qHTS assay to identify small molecule agonists of the androgen receptor (AR) signaling pathway using the MDA cell line (AID 743040; further: nearly all actives have a fitted effect of over 20% in size)
How it was run: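 Luciferase agonist assay: 16 h compound exposure at 37C without CO2 in MDA-kb2 AR-luc cells, whose MMTV promoter responds to both AR and GR. Luminescence measured after 30 min room-temperature incubation with ONE-Glo.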

[18] = target: Androgen receptor (Homo sapiens) (UniProt P10275); test: qHTS assay to identify small molecule agonists of the androgen receptor (AR) signaling pathway (AID 743036; active means well fitted activation curve with a large enough effect in the signal ratio in the repeat runs, with a control signal flat, not every such curve was filed as active; the % refers to the signal ratio)
How it was run: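 Following a 4 h settling period, AR-UAS-bla HEK293 cells were dosed with compounds for 16 h at 37C. A 2 h room-temperature incubation with LiveBLAzer B/G FRET substrate preceded the fluorescence measurement.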

[19] = target: Androgen receptor (Homo sapiens) (UniProt P10275); test: qHTS assay to identify small molecule antagonists of the androgen receptor (AR) signaling pathway using the MDA cell line (AID 743042; further: nearly all actives have a fitted effect of over 55% in size)
How it was run: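 Antagonist mode: compounds plus R1881 agonist added to MDA-kb2 AR-luc cells, incubated 16 h at 37C. Luciferase reporter luminescence quantified, with multiplexed CellTiter-Fluor readout for cell viability.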

Chain of Estrogen receptor (Homo sapiens) (P03372 whole entry, looked up): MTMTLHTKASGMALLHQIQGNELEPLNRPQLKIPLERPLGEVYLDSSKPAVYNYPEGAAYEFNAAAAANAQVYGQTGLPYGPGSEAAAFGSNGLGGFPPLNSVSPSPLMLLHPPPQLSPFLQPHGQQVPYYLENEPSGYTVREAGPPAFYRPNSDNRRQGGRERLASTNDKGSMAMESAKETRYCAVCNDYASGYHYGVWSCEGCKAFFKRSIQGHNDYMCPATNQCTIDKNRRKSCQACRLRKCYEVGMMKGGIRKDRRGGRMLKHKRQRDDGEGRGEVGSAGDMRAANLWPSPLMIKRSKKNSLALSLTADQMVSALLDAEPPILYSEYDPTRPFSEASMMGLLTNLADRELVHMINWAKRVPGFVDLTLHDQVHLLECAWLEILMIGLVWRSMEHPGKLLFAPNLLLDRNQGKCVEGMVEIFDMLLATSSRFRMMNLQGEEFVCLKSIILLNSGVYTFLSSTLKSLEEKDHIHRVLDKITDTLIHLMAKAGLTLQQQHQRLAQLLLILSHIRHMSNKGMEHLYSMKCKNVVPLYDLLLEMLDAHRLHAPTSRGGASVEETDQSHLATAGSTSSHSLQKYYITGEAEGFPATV
Chain of Aromatase (Homo sapiens) (P11511 whole entry, looked up): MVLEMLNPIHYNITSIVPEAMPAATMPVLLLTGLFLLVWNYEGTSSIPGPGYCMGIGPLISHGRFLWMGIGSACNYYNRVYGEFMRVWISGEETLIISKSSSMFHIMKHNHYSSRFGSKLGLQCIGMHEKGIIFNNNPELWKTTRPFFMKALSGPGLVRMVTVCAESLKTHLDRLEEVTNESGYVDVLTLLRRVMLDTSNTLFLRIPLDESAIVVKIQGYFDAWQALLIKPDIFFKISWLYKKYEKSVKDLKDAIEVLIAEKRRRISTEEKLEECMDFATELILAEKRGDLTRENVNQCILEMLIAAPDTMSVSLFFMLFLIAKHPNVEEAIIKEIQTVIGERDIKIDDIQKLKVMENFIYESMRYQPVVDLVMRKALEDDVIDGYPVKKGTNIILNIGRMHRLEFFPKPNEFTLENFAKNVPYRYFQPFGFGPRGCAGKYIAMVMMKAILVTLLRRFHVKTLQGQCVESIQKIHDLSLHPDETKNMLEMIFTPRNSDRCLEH
Chain of Androgen receptor (Homo sapiens) (P10275 whole entry, looked up): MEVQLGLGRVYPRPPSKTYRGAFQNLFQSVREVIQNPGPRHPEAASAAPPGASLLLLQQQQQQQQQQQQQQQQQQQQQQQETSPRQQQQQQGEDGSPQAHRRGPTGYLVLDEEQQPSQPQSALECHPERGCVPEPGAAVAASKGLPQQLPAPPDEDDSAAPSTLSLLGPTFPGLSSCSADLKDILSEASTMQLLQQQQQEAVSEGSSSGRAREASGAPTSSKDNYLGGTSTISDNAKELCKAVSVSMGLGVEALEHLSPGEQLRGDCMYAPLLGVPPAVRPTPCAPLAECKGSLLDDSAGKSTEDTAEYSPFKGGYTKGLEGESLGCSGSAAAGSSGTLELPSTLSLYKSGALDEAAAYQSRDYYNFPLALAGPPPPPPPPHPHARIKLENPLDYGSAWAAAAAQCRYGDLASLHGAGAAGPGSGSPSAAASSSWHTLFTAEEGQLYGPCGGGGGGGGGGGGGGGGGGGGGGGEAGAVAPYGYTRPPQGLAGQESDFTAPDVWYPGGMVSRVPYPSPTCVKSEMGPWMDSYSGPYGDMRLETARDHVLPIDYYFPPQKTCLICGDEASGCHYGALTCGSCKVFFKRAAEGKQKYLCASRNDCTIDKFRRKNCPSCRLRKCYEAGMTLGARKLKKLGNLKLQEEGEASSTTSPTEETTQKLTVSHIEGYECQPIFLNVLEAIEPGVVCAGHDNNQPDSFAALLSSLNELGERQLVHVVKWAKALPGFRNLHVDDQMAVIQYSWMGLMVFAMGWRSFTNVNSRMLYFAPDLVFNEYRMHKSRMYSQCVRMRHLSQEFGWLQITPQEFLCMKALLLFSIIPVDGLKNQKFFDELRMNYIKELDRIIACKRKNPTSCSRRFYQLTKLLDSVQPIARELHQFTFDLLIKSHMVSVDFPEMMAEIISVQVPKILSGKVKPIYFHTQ

Row | SMILES | Potency [1] | Potency [2] | Potency [3] | Potency [4] | Potency [5] | Potency [6] | Potency [7] | Potency [8] | Potency [9] | Potency [10] | Potency [11] | Potency [12] | Potency [13] | Potency [14] | Potency [15] | Potency (Aromatase (Homo sapiens)) | Potency [16] | Potency [17] | outcome [18] | Potency [19]
1 | COc1ccc(-c2cc(C(F)F)nn2-c2ccc(S(N)(=O)=O)cc2)cc1F | inactive | inactive | inactive | inactive | inactive | inactive | inactive | inactive | inactive | inactive | inactive | inactive | inactive | inactive | inactive | inactive | inactive |  |  | 
2 | CC(C)(O)CCc1ccccc1 | inactive | inactive | inactive | inactive | inactive | inactive | inactive | inactive | inactive | inactive | inactive | inactive | inactive | inactive | inactive | inactive | inactive |  |  | 
3 | CC(C)c1ccc(C(=O)N=C(N)N)cc1S(C)(=O)=O | inactive | inactive | inactive | inactive | inactive | inactive | inactive | inactive | inactive | inactive | inactive | inactive |  | inactive | inactive | inactive | inactive |  |  | 
4 | O=C(O)CNC(=O)c1ccccc1I | inactive | inactive | inactive | inactive | inactive | inactive | inactive | inactive | inactive | inactive | inactive | inactive | inactive | inactive | inactive | inactive | inactive |  |  | 
5 | O=c1[nH][nH]c(=O)c2cc([N+](=O)[O-])ccc12 | inactive | inactive | inactive | inactive | inactive | inactive | inactive | inactive | inactive | inactive | inactive | inactive | inactive | inactive | inactive | inactive | inactive |  |  | 
6 | Nc1cccc2c(N)cccc12 | inactive | 54.5 µM (active) | 47.2 µM (active) | 41.6 µM (active) | inactive |  |  |  | inactive | inactive |  | inactive |  | inactive |  |  | inactive | inactive |  | 
7 | O=P(O)(O)Oc1ccccc1 | inactive | inactive | inactive | inactive | inactive | inactive | inactive | inactive | inactive | inactive | inactive | inactive | inactive | inactive | inactive | inactive | inactive |  |  | 
8 | CCCCC[C@H](O)/C=C/[C@H]1[C@H](O)CC(=O)[C@@H]1C/C=C\CCCC(=O)O | inactive | inactive | inactive | inactive | inactive | inactive |  |  | inactive |  | inactive |  |  |  |  | inactive | inactive | inactive |  | 
9 | O=c1[nH]c2cc(C(F)(F)F)c(N3CCOCC3)cc2n(CP(=O)(O)O)c1=O | inactive | inactive | inactive | inactive | inactive | inactive | inactive | inactive | inactive | inactive | inactive | inactive | inactive | inactive | inactive | inactive | inactive |  |  | 
10 | O=C1CC[C@@H](C(=O)O)N1 | inactive | inactive | inactive | inactive | inactive |  |  | inactive | inactive |  | inactive |  |  |  | inactive | inactive | inactive | inactive | inactive | inactive
11 | CC(C)N=C=NC(C)C | inactive | inactive | inactive | inactive | inactive | inactive | inactive | inactive | inactive | inactive | inactive |  |  | inactive | inactive | inactive | inactive |  |  | 
12 | CCOCCC(=O)OCC | inactive | inactive | inactive | inactive | inactive | inactive | inactive | inactive | inactive | inactive | inactive | inactive | inactive | inactive | inactive | inactive | inactive |  |  | 
13 | CC(C)N(C)C | inactive | inactive | inactive | inactive | inactive | inactive | inactive | inactive | inactive | inactive | inactive | inactive | inactive | inactive | inactive | inactive | inactive |  |  | 
14 | C[C@H](CS)C(=O)N1CCC[C@H]1C(=O)O | inactive | inactive | inactive | inactive | inactive | inactive |  | inactive | inactive |  | inactive |  |  |  | inactive | inactive | inactive | inactive | inactive | inactive
15 | Cc1cc([N+](=O)[O-])ccc1N | inactive | inactive | inactive | inactive | inactive | inactive | inactive | inactive | inactive | inactive |  | inactive |  | inactive | inactive |  | 53.8 µM (active) |  |  | 
16 | CCSC(=O)N(CC)CC | inactive | inactive | inactive | inactive | inactive | inactive | inactive | inactive | inactive | inactive | inactive | inactive | inactive | inactive | inactive | inactive | inactive |  |  | 
17 | BrC(Br)C(Br)Br | inactive | inactive | inactive | inactive | inactive | inactive | inactive | inactive | inactive | inactive | inactive | inactive | inactive | inactive | inactive | inactive | inactive | inactive | inactive | inactive
